Our source for the INHIBITION values is ChEMBL document CHEMBL4513216, “Probing the Open Global Health Chemical Diversity Library for Multistage-Active Starting Points for Next-Generation Antimalarials” (ACS Infect Dis, 2020).

Among all 68,000 compounds or so, about 2,700 (4%) showed an effect of 50% or more. This is one part of a sample in which strong results are shown more often than they occur.

The subject of this assay is Plasmodium berghei. The assay can be described thus: Screen against P. berghei liver stage (PbLuc), transformed with Luciferase, at 2uM. The assay is classed as functional, HepG2. Particulars: tested at 2 uM.
Turning to `COC(=O)c1cc(C(=O)N2CCC(C)CC2)n(-c2ccccc2)n1`, the INHIBITION is listed as 35.23%. `O=C(NCc1ccccn1)[C@@H]1CCO[C@@H]2CCN(Cc3ccoc3)C[C@H]21`: the INHIBITION was 11.08%. `CC(C)(C)c1n[nH]c(C2CN(C(=O)CCc3ccco3)CCO2)n1` (configuration not stated): the INHIBITION is 0.74%. On to `Cc1ncc(C(=O)N2CCCC2(C)C(=O)N2CCOCC2)c(C)n1` (configuration not stated), for which the INHIBITION is on record as -14.73%. Take `COC(=O)NCCC(=O)NC(C)Cc1ccccc1Br` (configuration not stated): the INHIBITION turned out to be 63.46%. Regarding `CCN(CCn1cccn1)Cc1nc(-c2cccc(C)c2)oc1C`, the INHIBITION worked out at 65.76%. Turning to `O=C1CCCN1CCCC(=O)N1CCCC(Cc2cccnc2)C1` (configuration not stated), the INHIBITION is on record as -11.81%. With `CN(C)Cc1nnc(C2CCCN(c3nc(C(N)=O)cs3)C2)n1C` (configuration not stated), the INHIBITION is 12.29%. Consider `O=C(NC1CC1)N1CCn2c(Cn3cccn3)cnc2C1`, for which the INHIBITION came to 53.08%. As for `CC(C)N1CCC(N2CCOC3(CCCC3)C2)C1=O` (configuration not stated), the figure is -0.75%; as for `CN(C)c1cc(NCc2cnc3n2CCN(CC2CC2)CC3)ncn1`, 34.04%; as for `CCOCCN1CCc2cncnc2C1`, 31.51%. As for `O=C(c1ccc2c(c1)COC2)N1CCC(Nc2cccnn2)CC1`, the figure is 31.19%; as for `Cc1cc(CN(C)C2CCCN(Cc3noc(C)n3)C2)no1` (configuration not stated), 80.46%. Take `CCOc1ncccc1Cn1cc(-c2nccn2C)nn1`: the INHIBITION is on record as -3.38%.

For `COc1ccc(OC)c(CN(C)c2ncc(S(N)(=O)=O)s2)c1`, the INHIBITION came to -28.18%. As to `COCCCN(C)C(=O)Cn1cccc(OC)c1=O`, the INHIBITION is 50.59%.

Turning to `CNC(=O)[C@@H]1COC[C@H]2CN(C(=O)c3cccc(OC)c3)C[C@H]21`, the INHIBITION was 11.6%. Consider `CCOc1cccc(CCNC(=O)Cc2cccc(O)c2)n1`, for which the INHIBITION was 26.74%. As for `Cc1noc(C(C)Nc2ccc3oc(C)nc3c2)n1` (configuration not stated), the figure is 10.04%. For the compound `CNC(=O)c1cc2c(nc1NCC1CC1)CCN(CC1CC1)CC2`, the INHIBITION was 11.18%. For `O=C(c1csnn1)N1CCc2[nH]nc(COc3cccc(Cl)c3)c2C1`, the INHIBITION is 47.89%.

For `c1cnn(CC2CN(Cc3noc(C4CC4)n3)CCO2)c1` (configuration not stated), the INHIBITION is given as -28.51%. As for `CNc1nc2cn(Cc3ccc(Cl)cc3)c(=O)c-2c[nH]1`, the figure is 16.38%; as for `Cc1cccc(CN2CCC23CCCNC3)n1` (configuration not stated), 20.51%. As to `Cc1nc2sccn2c1C(=O)N1CCc2c(nc(N)[nH]c2=O)C1`, the INHIBITION stood at -14.71%. As for `O[C@H]1CN(CCOc2ccc(F)cc2)CC[C@@]12CCCO2`, the figure is 9.05%; as for `Cc1cccc(NC(=O)N2CCC3(CC(=O)N(c4ccsc4)C3)C2)c1` (configuration not stated), 1.29%; as for `OC(CN1CCN(CC2CCCCC2)CC1)c1ccccc1` (configuration not stated), 12.55%.

Regarding `Cc1noc(C(C)C)c1C(=O)NCC(c1ccsc1)N(C)C` (configuration not stated), the INHIBITION is recorded as 63.95%. For the compound `Fc1ccc(N2CCOC3(COCCN(c4ncccn4)C3)C2)cc1` (configuration not stated), the INHIBITION was 26.31%.

Turning to `Cc1nc2c(c(NC(C)C)n1)CCN(C1CCOCC1)CC2`, the INHIBITION is 53.44%. In the case of `Cc1nc(CCN)cc(N2CCC(O)(c3ccccc3)C2)n1` (configuration not stated), the INHIBITION was 23.18%. For the compound `Cc1ncsc1C(=O)NC1CCN(Cc2ccc(C(F)(F)F)cc2)CC1`, the INHIBITION stood at 74.35%.

`C/C(NC(=O)c1ccco1)=C1/C(=O)C[C@@H]2[C@H]1C2(C)C`: the INHIBITION turned out to be 18.11%. As for `COc1cccc2ccc(CN3CCN(c4cccnc4)CC3)nc12`, the INHIBITION is on record as -18.81%. As for `O=C(c1ccccc1)N1CCCC2(CCN2Cc2cccc(F)c2)C1` (configuration not stated), the figure is 29.03%; as for `Cc1noc(C(C)C)c1C(=O)NCCN1CCCCCC1=O`, 60.21%; as for `Cn1cc(CN2CCOC(c3nccnc3-c3cccc(F)c3)C2)cn1` (configuration not stated), 11.74%. As for `C1=CCN(c2nc(CC3CC3)nc3c2CCN(C2CCOCC2)CC3)C1`, the INHIBITION was -59.35%. For `COCCN1CCC(NCc2c(F)cccc2F)C1` (configuration not stated), the INHIBITION is given as 28.54%. Consider `CC(=O)N1CCC(CCNC(C)c2cc(C)cc(C)c2)CC1` (configuration not stated), for which the INHIBITION is listed as 8.03%. Turning to `COc1cccc(CN(Cc2ccco2)Cc2cnc(C)n2C)c1`, the INHIBITION came to -4.04%. Turning to `CC(CNCC1(S(C)(=O)=O)CCOCC1)c1ccc(F)cc1` (configuration not stated), the INHIBITION is 29.28%. As for `Clc1cc(N2CCC(N3CCCC3)CC2)nc2[nH]ccc12`, the figure is 25.13%. `CC(C)(C)CC(=O)NCCn1nc(C2CCNC2)c2cccnc21` (configuration not stated): the INHIBITION is given as 21.13%.

As to `CNS(=O)(=O)c1cccc(CNc2ncccn2)c1`, the INHIBITION worked out at -18.94%.

`CC(C)NC(=O)N1CCCC2(CCN(c3ccsc3)C2=O)C1` (configuration not stated): the INHIBITION amounted to 17.77%. `Cc1ccc(CN2CCn3cc(CN4CCN(C)CC4)nc3C2)cc1`: the INHIBITION stood at 18.32%. As for `COc1ncnc2c1CCN(c1cc(C(F)(F)F)ncn1)CC2`, the INHIBITION is given as 52.08%. For the compound `Cc1cnn(C2CN(CCOc3ccc(C#N)cc3)C2)c1`, the INHIBITION stood at -22.06%.

Consider `Cc1nc(N2CCCC2)nc2c1CCN(Cc1nccn1C)CC2`, for which the INHIBITION turned out to be 9.98%.

Regarding `COc1cc2c(nn1)CCN(Cc1noc(-c3ccccc3)n1)C2`, the INHIBITION came to 0.12%. As for `CCc1cnc(CN2C(=O)CC3(CCSC3)C2=O)o1` (configuration not stated), the INHIBITION was 15.39%.

Consider `O=S(=O)(NC1CCC12CCN(CC1CCOCC1)CC2)c1ccccc1` (configuration not stated), for which the INHIBITION is recorded as 51.36%. As for `Cc1nc(CN(C)c2nccc(C(F)(F)F)n2)cs1`, the figure is 60.13%. For `CN(C)c1ccc(C(=O)NCc2cccnc2-n2cncn2)cc1F`, the INHIBITION is listed as 20.19%. Regarding `Cc1cc(C)n(CC2CCCN2C(=O)c2cccc3c2OCCO3)n1` (configuration not stated), the INHIBITION is 50.75%. Consider `Fc1ccccc1CN1CCCN(c2ccc3cc[nH]c3n2)CC1`, for which the INHIBITION is -1.87%. `CCn1cc(NC(=O)C2CCN(Cc3noc(C(C)C)n3)CC2)cn1`: the INHIBITION is recorded as -8.7%. Regarding `O=C(NC[C@]12COC[C@H]1CN(Cc1ccncc1)C2)c1ccco1`, the INHIBITION stood at -5.65%. As to `Cn1ncc(N2CCOC(CCNC(=O)NC(C)(C)C)C2)cc1=O` (configuration not stated), the INHIBITION is 39.32%.
